# High-throughput results deposited in PubChem BioAssay by National Center for Advancing Translational Sciences (NCATS).
# Compounds with a hit are over-represented: about 10% of the library has one in this group of screens.
# Luc counter: counter-screen: inhibitors of Kinase-Glo firefly luciferase | Kinase-Glo luciferase, ATP luminescence, 8 min | hit rate 0.28% among 200,000 | Q27757 | Potency, µM (titrated, usually from 38.3 µM), without a hit: at the top dose activity change, negative = inhibition, usual class: inhibitors; active = well fitted inhibition curve with a large enough effect; inconclusive = small, poorly fitted or top-dose-only effect; note: potency is the fitted concentration of half-maximal effect; nearly all actives have a fitted effect of over 60% in size
#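 Kinase-Glo luciferase light output from ATP and luciferin was measured with 10 uM ATP, within the enzyme's linear range. Buffer: 50 mM imidazole pH 7.2, 50 mM KCl, 7 mM MgCl2, 0.01% Tween 20, 0.05% BSA; luminescence read after 8 min at ambient temperature.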
# ALDH1A1 inh: ALDH1A1 (human) enzyme inhibition. AID 1030. Purified ALDH1A1, NADH fluorescence, propionaldehyde substrate. P00352. hit rate 7.3% among 220,000. Potency, µM (doses to about 75.3 µM), inactives show top-dose activity, negative = inhibition, actives largely listed as inhibitors;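 note: potency is the fitted concentration of half-maximal effect; plate controls were no enzyme wells and a reference inhibitor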
# Target sequence (P00352 whole entry, looked up): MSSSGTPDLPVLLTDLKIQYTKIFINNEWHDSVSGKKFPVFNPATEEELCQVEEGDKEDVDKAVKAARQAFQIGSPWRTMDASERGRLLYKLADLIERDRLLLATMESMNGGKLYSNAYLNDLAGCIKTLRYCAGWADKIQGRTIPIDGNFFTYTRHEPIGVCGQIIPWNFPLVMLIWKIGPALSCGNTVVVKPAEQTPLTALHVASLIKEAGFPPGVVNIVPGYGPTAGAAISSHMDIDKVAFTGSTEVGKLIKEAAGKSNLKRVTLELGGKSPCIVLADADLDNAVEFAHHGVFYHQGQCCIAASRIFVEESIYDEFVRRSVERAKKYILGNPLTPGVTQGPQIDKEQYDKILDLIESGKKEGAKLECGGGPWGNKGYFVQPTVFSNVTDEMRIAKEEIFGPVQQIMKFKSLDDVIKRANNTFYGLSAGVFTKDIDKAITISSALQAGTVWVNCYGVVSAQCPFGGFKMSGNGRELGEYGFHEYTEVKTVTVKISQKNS
# PNC inhibitor: blocks assembly of the perinucleolar compartment; hit rate 3.1% among 140,000; PC3M PTB-GFP, PNC prevalence imaging, 16 h; stronger effect = lower value; AID 2417; activity change (PNC), negative = inhibition, % at 10 µM;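 active = readout at or below -70, meaning at least 70% loss of cells showing the perinucleolar compartment, a nuclear body marking cancer cells; inconclusive = readout between -30 and a set limit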;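 note: plate controls were DMSO wells for no effect and camptothecin positive control wells for full effect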
#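 Compounds are pinned in duplicate onto adhered PC3M cells stably expressing GFP-tagged PTB and incubated 16 h at 37 C. Cells are then fixed, nuclei stained with Hoechst, and PNC-positive cells counted.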
# Lamin A splicing: LMNA splicing modulation. Potency, µM (doses to about 46.1 µM), for inactives: at the highest dose ratio change, negative = inhibition, usual class: inhibitors. HeLa LMNA splicing GFP/RFP minigene ratio, 48 h. hit rate 0.01% among 200,000; active = well fitted inhibition curve with a large enough effect in the signal ratio, with a control signal flat, not every such curve was filed as active; inconclusive = small, poorly fitted or top-dose-only effect, or effect the other way, or a change in a side signal; the % refers to the signal ratio; note: potency is the fitted concentration of half-maximal effect
#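 S3 HeLa cells stably expressing lamin A-EGFP splicing minigene plus DsRed2, 600 cells/well, 48 h compound exposure at 37C. Laser-scanning cytometry; analysed as GFP (500-530 nm)/RFP (575-640 nm) total intensity ratio; 0.5% DMSO vehicle.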
# HPGD inh: inhibitors of human 15-hydroxyprostaglandin dehydrogenase (HPGD); P15428; hit rate 4.3% among 150,000; AID 894; purified HPGD, NADH fluorescence kinetic, PGE2 substrate; Potency, µM, without a hit: top-dose activity change, negative = inhibition, usual class: inhibitors; note: potency is the fitted concentration of half-maximal effect
#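 20 nM HPGD preincubated 15 min at room temperature with compound in 50 mM Tris-HCl pH 8, 0.01% Tween 20. Started with 1 mM NAD+ and 30 uM prostaglandin E2; NADH fluorescence (360/450 nm) read 5 times over 30-s intervals, last minus first.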
# An asterisk follows results filed as active; ? = inconclusive; nt = not tested or not shown; [ ] = remark or other dose. Unless noted, calls come from the whole dose curve; as a rule, active = well fitted inhibition curve with a large enough effect (not every such curve was filed as active); inconclusive = small, poorly fitted or top-dose-only effect, or another doubt; inactive = no such curve, though single readings can be large or run the other way. Unless noted, % is set by controls: 0 for no effect and ±100 for the full control effect.
SMILES,Luc counter,ALDH1A1 inh,PNC inhibitor,Lamin A splicing,HPGD inh
Cc1occc1C(=O)N1CCN(C(c2ccccc2)c2ccccc2)CC1,3.0%,?,-26.5,-20.0%,-22.0%
CCOC(=O)N1CCC(=NNS(=O)(=O)c2cccc([N+](=O)[O-])c2)CC1,-3.3%,10µM*,22.4,-7.5%,-13.5%
COc1ccc(CCNC(=O)c2cc(Sc3cccc(Cl)c3)nc3ccccc23)cc1OC,nt,nt,nt,-17.3%[46 µM],nt
CC1(C)OC2CC3C4CC(F)C5=CC(=O)C=CC5(C)C4C(O)CC3(C)[C@]2(C(=O)CO)O1 (some centres undefined),-10.1%,-0.1%,nt,nt,-20.0%
CC(=O)OC[C@H]1O[C@@H](O/N=C(\C)CCN2CCCCc3nc(C)c(C)cc32)[C@H](OC(C)=O)[C@@H](OC(C)=O)[C@H]1OC(C)=O,nt,-7.9%[13.5 µM],nt,nt,nt
Cc1ccc(S(=O)(=O)N/N=C\c2cc([N+](=O)[O-])ccc2Cl)cc1,-0.1%,?,10.6,?,-11.1%
Cc1ccccc1OCc1nc(-c2ccc(NC(=O)c3cccs3)cc2)no1,-8.6%,?,28.6,-8.6%,-21.5%
Cc1ccc(O)c(C(=O)c2cnc3c(c2)COc2ccc(C)cc2-3)c1,-0.5%,-4.1%,?,?,17.8µM*
Cc1cc(/C=N/NC(N)=S)c(C)n1-c1cccc(Cl)c1,2.3%,25.1µM*,nt,0.8%[46 µM],nt
CS(=O)(=O)N1CC(C(=O)NC2CCCC2)Oc2ccc(Cl)cc21 (centres undefined),0.4%,10µM*,13.7,-7.8%,-8.4%
CCn1c(-c2cccc(Cl)c2)n[nH]c1=S,-2.7%,?,?,6.2%,-6.5%
Brc1ccccc1-c1nnc2sc(Cc3ccccc3)nn12,-0.3%,-14.2%,23.8,-29.0%,15.8µM*
O=C(Cn1cncn1)NCc1ccc(Cl)cc1,-2.1%,-3.4%,?,-1.2%,-2.6%
COc1ccc2ccccc2c1/C=N/NC(=O)c1cccc(Br)c1,-6.3%,-3.3%,-17.2,5.2%,-17.1%
CC(C)(C)c1csc(N/N=C/c2cccnc2)n1,0.5%,25.1µM*,nt,?,nt
O=C(/C=C/Nc1ccc(F)c(F)c1)c1ccc(Br)cc1,-2.0%,-4.1%,-29.3,-0.4%,-13.1%
Fc1ccccc1,nt,-4.7%,nt,nt,-9.2%
Cc1cc(C)c2c(NC(=O)CCl)nn(C)c2n1,-1.6%,?,nt,22.4%[46 µM],nt
COCCNCC(=O)C12CC3CC(CC(C3)C1)C2,-3.3%,10µM*,-18.9,6.2%,-3.1%
O=C(c1cccnc1)N1CCc2ccccc2C1,4.1%,2.1%,11.2,5.2%,31.6µM*
CN1CCN(c2ncc3ncc(=O)n(CCC#N)c3n2)CC1,nt,?,nt,-3.1%,nt
CC(C)c1c(O)nc(SCCN(C)C)[nH]c1=O,-2.7%,-5.6%,-86.9*,11.0%,-4.5%
COc1cccc(-n2nnc3c(=O)n(CC(=O)NCC4CCCO4)cnc32)c1 (centres undefined),2.2%,-7.4%,?,-9.4%,15.8µM*
Cc1ccc(C(=O)NCC(=O)NCC(=O)OCC(=O)c2ccc([N+](=O)[O-])cc2)cc1,-3.3%,1µM*,28.9,14.5%,-13.6%
O=C(NCc1ccccc1)[C@@H]1C[C@H]1[C@@H](NP(=O)(c1ccccc1)c1ccccc1)c1ccccc1,-0.4%,-8.7%,21.7,5.1%,-0.8%
SMILES,Luc counter,ALDH1A1 inh,PNC inhibitor,Lamin A splicing,HPGD inh
O=c1[nH]c(SCc2ccccc2F)nc2ccccc12,-0.7%,?,nt,18.9%[46 µM],nt
O=C1CCSc2ccc(S(=O)(=O)Nc3cccc(C(F)(F)F)c3)cc2N1,nt,nt,nt,-5.8%[46 µM],nt
CC(C)c1cc(C(=O)NNC(=S)NCc2ccco2)c(O)c(C(C)C)c1,2.0%,22.4µM*,17.7,?,?
O=[N+]([O-])c1ccc(C(c2sc3nc(-c4ccco4)nn3c2O)N2CCN(Cc3ccccc3)CC2)cc1 (centres undefined),nt,nt,nt,5.4%[46 µM],nt
CCCCCCCCCCCCCCCCCC(=O)OC(CC(=O)O)C[N+](C)(C)C (centres undefined),-0.5%,-15.0%,nt,?,-5.9%
C[C@H]1Cc2c(-c3ccccc3)nc3c(c2CO1)CN(C(=O)c1ccco1)CC3,-2.3%[7.66 µM],6.9%[13.5 µM],nt,11.8%[9.22 µM],-2.3%
Cc1ccc(-c2nn(-c3ccccc3)cc2NC(=O)CCl)cc1,2.1%,20µM*,nt,?,nt
O=C(NCCNc1ccc([N+](=O)[O-])cc1)c1cccc(Br)c1,1.1%,7.08µM*,-7.7,-0.5%,-8.9%
S=c1[nH]nc(C2CCCCC2)n1/N=C/c1ccco1,-1.7%,?,-11.4,15.9%,?
CCOC(=O)N1CCN(C(=O)CSc2ccccc2)CC1,-8.3%,?,3.8,7.7%,10µM*
CCN(CC)S(=O)(=O)c1ccc2c(c1)nc(CN(C)C(=O)Nc1ccc(C)c(F)c1)n2C,nt,nt,nt,-21.0%[46 µM],nt
